These results are taken from PubChem BioAssay AID463173 (ICCB-Longwood Screening Facility, Harvard Medical School, 2010).

SMILES strings stand for the structures. About 4,300 (8.3%) of roughly 52,000 compounds were called active. The entries come from a sample that favours actives as a whole. Values without a mark were called inactive. Rule as the data show it: active = survival mostly below about 52% (no sharp cut-off); inactive = mostly above about 56%.

In this test the test system is DeltatarO mutant. The test is described as follows: growth inhibition of S. aureus wild type versus tarO mutant, primary screen, teichoic acid synthesis inhibitors, RN4220, OD600 (AID 463173). Conditions: OD600, 18 h, stronger effect = lower value, screened at 18.75 µg/mL (by protocol).
In the case of `O=C(CSc1ccccn1)Nc1cccc(F)c1`, the survival is 85%.
As for `O=C(Nc1ccc(-c2nc3cc(NC(=O)c4ccc(Cl)cc4)ccc3o2)cc1)c1ccc(Cl)cc1`, the survival was 88%.
To `COc1cccc(/C=N/NC(=O)CSCc2ccccc2)c1O` belongs 69%; to `COc1ccc(-c2cc(C(=O)Nc3c(C)nn(Cc4ccccc4C)c3C)no2)cc1`, 51%.
For `COc1ccc(CNC(=O)c2cc3ccccn3n2)cc1OC` the value was 79%; for `Cc1ccc(Cl)cc1N(C)C(=O)c1cc2c(Cl)nc3ccccc3c2s1`, 54%.
For `Cc1cc(C)c2c(CC(=O)N(Cc3ccc(N(C)C)cc3)Cc3ccco3)coc2c1` the value was 42% (active); for `O=C1CS/C(=N/c2nc(-c3ccccc3)cs2)N1`, 83%; for `CCCCOc1ccc(Cn2c(=O)oc3ccc(C)cc32)cc1`, 40% (active).
Consider `COc1cccc(CNC(=O)c2cc(S(=O)(=O)N3CCCCCC3)cn2C)c1`, for which the survival is 82%.
As for `CSc1ccc(CCNC(=O)c2ccc(-c3nc(COc4ccc(C)cc4)c(C)o3)cc2)cc1`, the survival was 82%.
Consider `Cc1ccc(-c2cc(-c3ccc4c(c3)NC(=O)CO4)nc3c2COc2ccc(C)cc2-3)cc1`, for which the survival is 96%.
Consider `O=C(c1ccc(-c2cccc(C(F)(F)F)c2)o1)N1CCOCC1`, for which the survival is 84%.
For `Cc1ccc2c(c1)-c1onc(C(=O)N3CCN(c4ccc(Cl)cc4)CC3)c1CO2` the value was 63%.
For `COc1cc(C2c3c(-c4ccccc4O)n[nH]c3C(=O)N2CCO)ccc1OCC(C)C` (stereo unspecified) the value was 99%; for `COc1ccc(C(Nc2ccccn2)c2ccc3ccc(C)nc3c2O)cc1C` (stereo unspecified), 40% (active); for `O=C(NC1CC(=O)N(c2ccc(Cl)cc2)C1)c1cccs1` (stereo unspecified), 71%.
To `Cn1c(=O)c(=O)n(C)c2cc(N3CCOCC3)c(NS(=O)(=O)c3ccc(F)c(Cl)c3)cc21` belongs 67%; to `Cc1ccc(S(=O)(=O)c2nc(-c3ccccc3)oc2N2CCCCCC2)cc1`, 22% (active); to `COc1ccc(-c2[nH]c(-c3ccccc3)nc2SCC(=O)Nc2ccc3c(c2)OCO3)cc1`, 51%.
For `Cn1nc(C(=O)Nc2ccc(F)c(Cl)c2)c2c1-c1ccccc1S(=O)(=O)C2`, the survival was 90%.
To `Clc1ccccc1CNc1nc2ccccc2c2nc(-c3cccnc3)nn12` belongs 86%.
To `O=C(Cc1ccccc1)NC1CCS(=O)(=O)C1` (stereo unspecified) belongs 97%; to `Cc1c(NC(=O)c2cccs2)cccc1-c1nc2cc(Cl)ccc2o1`, 42%.
For `COc1ccc(CN2CCN(S(=O)(=O)c3ccc(NC(C)=O)cc3)CC2)c(OC)c1OC` the value was 61%; for `Cc1cccc(CCNc2ncnc3onc(-c4ccc(Cl)cc4)c23)c1`, 33% (active).
For `COc1ccc(NC(=O)C(Cc2ccccc2)n2cccc2)c(OC)c1` (stereo unspecified), the survival was 67%.
Consider `CCCSc1ncc(Cl)c(C(=O)N(Cc2ccccc2)c2ccc(OC)cc2)n1`, for which the survival was 45% (active).
To `COc1cccc(OCc2nc3ccccc3n2C)c1` belongs 57%; to `O=C(CCOc1ccccc1)N(Cc1cccnc1)c1nc2c(F)cc(F)cc2s1`, 97%; to `CCc1ccc(-n2nc(CO)c(C(=O)NC(C)c3ccc(Cl)cc3)n2)cc1` (stereo unspecified), 58%.
Consider `Nc1ncc(S(=O)(=O)Nc2ccc(F)cc2F)cn1`, for which the survival was 84%.
Turning to `COc1ccc(NC(=O)CSCc2cc(=O)c3cc(C)ccc3[nH]2)cc1`, the survival was 68%.
Regarding `COCCNC(=O)CSc1nc(-c2ccccc2)[nH]c1-c1ccc(OC)cc1`, the survival was 80%.
As for `COc1cc2c(cc1OC)C(c1ccc(F)cc1)N(c1ccc(F)cc1)C(=O)C2` (stereo unspecified), the survival was 105%.
In the case of `O=C(Nc1cccc(Br)c1)c1cc(-c2ccc3c(c2)OCCO3)on1`, the survival was 47%.
To `Cc1cc(Oc2nc3ccccn3c(=O)c2/C=C(\C#N)c2nc3ccccc3s2)ccc1Cl` belongs 63%; to `CCN1CCSc2ccc(C(=O)NC(C)c3ccccc3)cc21` (stereo unspecified), 66%; to `COCCCNC(=O)CSc1c2c(nc3ccc(Cl)cc13)CCCC2`, 68%.
As for `Cn1c(=O)c2c(n3ncnc13)NC(=O)CC2c1cccc(F)c1` (stereo unspecified), the survival is 66%.
For `CC1Cc2cc(S(=O)(=O)CCC(=O)Nc3ccccc3F)ccc2N1C(=O)C1CC1` (stereo unspecified), the survival was 100%.
Regarding `Cc1ccc(Nc2c3c(nc4ccccc24)CCC3)cc1F`, the survival is 2% (active).
As to `CC(C)(C)C(=O)Nc1ccc2nc(SCCOc3ccccc3Cl)sc2c1`, the survival is 89%.
For `CC1CCc2c(sc(NC(=O)CCCOc3ccccc3)c2C(N)=O)C1` (stereo unspecified) the value was 78%.
For the compound `CC(C)c1cccc(C(C)C)c1NS(=O)(=O)c1cccs1`, the survival is 41% (active).
For `Cc1c(C(=O)OC2CCC(C)CC2)[nH]c2c1C(=O)CC(c1ccc(N(C)C)cc1)C2` (stereo unspecified) the value was 68%; for `CC1CCCCN1C(=O)Cn1ncc2c3ccccc3n(Cc3ccccc3F)c2c1=O` (stereo unspecified), 32% (active); for `COc1ccc(S(=O)(=O)c2c(Nc3c(C)cccc3C)sc(C(=O)c3ccc(F)cc3)c2N)cc1`, 98%.
To `CCOc1ccc(NC(=O)C(=O)NCC(c2cccnc2)N2CCc3ccccc32)cc1` (stereo unspecified) belongs 44%; to `O=S(=O)(c1ccccc1)c1nc(-c2ccc(Cl)cc2Cl)oc1N1CCCCCC1`, 49%; to `Cc1ccc(NC(=O)/C(C#N)=C/c2cc(C)n(-c3ccc(Br)cc3)c2C)cc1C`, 65%.
For `COc1ccc(-c2noc(-c3ccccc3NC(=O)c3cc(OC)c(OC)c(OC)c3)n2)cc1` the value was 34% (active).
`CCCSc1ncc(Cl)c(C(=O)N2CCN(c3ccc(OC)cc3)CC2)n1`: the survival was 49%.
To `Cc1cc(C)c2oc(-c3cccc(NC(=O)c4ccco4)c3)nc2c1` belongs 87%; to `COc1ccc(-c2ccc(=O)n(CC(=O)Nc3ccc(N(C)C)cc3)n2)cc1`, 90%; to `CC(=O)Nn1c(C)nc2ccccc2c1=O`, 75%.
